# PubChem BioAssay (EPA / NIEHS)
# Active and inactive are the calls of the source. How the source made its calls: active means hit-call score of the fitted dose curve at least 0.9, where 1 is the maximum; inactive means score below 0.9.
# Legend:
# [1] = APR_HepG2_CellLoss_1hr: Apredica 1-hour HepG2 Assay for Cell Loss (AID 2282668); settings: high-content imaging;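 further: curves fitted both ways against DMSO so gain or loss of cells counts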
# Summary of the method: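 Cell number comes from high-content imaging of Hoechst-labelled nuclei in fixed HepG2 cells. Cells were exposed for 1 h to ten concentrations from 0.39 to 200 uM in 0.5% DMSO. Gain or loss was fitted against DMSO controls.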
# [2] = APR_HepG2_MicrotubuleCSK_1hr: Apredica 1-hour HepG2 Assay for Microtubule CSK Stabilty (AID 2282669); settings: HepG2 microtubule cytoskeleton imaging, actives raise or lower the signal
# Summary of the method: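 Alpha-tubulin immunofluorescence, imaged by automated high-content microscopy with Hoechst nuclear segmentation, measured cytoskeletal change after 1 h dosing of HepG2 at 0.39–200 uM in 0.5% DMSO. Activity fitted in both directions relative to DMSO.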
# [3] = APR_HepG2_MitoticArrest_1hr: Apredica 1-hour HepG2 Assay for Mitotic Arrest (AID 2282672); settings: high-content imaging, actives raise or lower the signal
# Summary of the method: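 Ten-point concentration series (0.39 to 200 uM, duplicates, 0.5% v/v DMSO) applied to human HepG2 liver cells for 1 hr. High-content imaging of phospho-histone H3 and Hoechst-stained nuclei after fixation and permeabilization; DMSO-normalised bidirectional fit.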
# [4] = APR_HepG2_P-H2AX_1hr: Apredica 1-hour HepG2 Assay for H2AX Phosphorylation (AID 2282673); settings: high-content imaging, actives raise or lower the signal
# Summary of the method: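 Phospho-H2A.x immunofluorescence (1:200, FITC secondary) plus Hoechst nuclear stain, quantified by high-content imaging in HepG2 after 1 hr compound exposure. Ten concentrations, 0.39 to 200 uM, in duplicate with 0.5% DMSO; fit both directions against DMSO.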
# [5] = APR_HepG2_MitoMass_1hr: Apredica 1-hour HepG2 Assay for Mitochondrial Mass (AID 2282674); settings: high-content imaging, actives raise or lower the signal
# Summary of the method: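 Mitochondrial mass is taken from MitoTracker Red CMXRos (250 nM, 30 min, pre-fixation) fluorescence imaged at 20x in HepG2 cells. Exposure lasted 1 hr across ten concentrations, 0.39 to 200 uM, 0.5% DMSO; DMSO baseline, bidirectional fitting.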
# [6] = APR_HepG2_CellCycleArrest_24hr: Apredica 24-hour HepG2 Assay for Cell Cycle Arrest (AID 2282905); settings: imaging, actives raise or lower the signal;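 further: cell cycle arrest scored as ratio of 2N to 4N nuclear DNA content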
# Summary of the method: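 Compounds (0.39 to 200 uM, final DMSO 0.5% v/v) are applied to HepG2 cells for 24 hours; cells are then fixed, permeabilized and nuclei labeled with Hoechst 33342. Automated imaging measures DNA content, and activity is fitted in both directions against DMSO.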
# [7] = APR_HepG2_StressKinase_1hr: Apredica 1-hour HepG2 Assay for Stress Kinase (AID 2282906); settings: HepG2 stress kinase (phospho-c-Jun) imaging, actives raise or lower the signal
# Summary of the method: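 High-content imaging of phospho-c-Jun immunostaining (with Hoechst nuclear identification) after a 1 h exposure of HepG2 cells to 10 concentrations from 0.39 to 200 uM, final DMSO 0.5%. Fitted bidirectionally against DMSO.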
# [8] = APR_HepG2_NuclearSize_24hr: Apredica 24-hour HepG2 Assay for Nuclear Size (AID 2282907); settings: high-content imaging, actives raise or lower the signal
# Summary of the method: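 Nuclear size is measured by fluorescence high-content imaging of Hoechst-labelled HepG2 nuclei after 24 hr of treatment (0.39–200 uM, 0.5% DMSO). Cells are fixed in 3.7% formaldehyde before staining, and DMSO serves as the baseline for bidirectional curve fitting.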
# [9] = APR_HepG2_CellLoss_24hr: Apredica 24-hour HepG2 Assay for Cell Loss (AID 2282908); settings: high-content imaging;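 on AC50: fit in both directions so a hit may be cell loss or gain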
# Summary of the method: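 Nuclear count serves as the viability measure: treated cells are fixed, permeabilized and labelled with Hoechst 33342, and six images per well are analysed to identify valid nuclei. Doses span 0.39–200 uM, and activity in either direction is scored against DMSO.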
# [10] = APR_HepG2_MicrotubuleCSK_24hr: Apredica 24-hour HepG2 Assay for Microtubule CSK Stabilty (AID 2282909); settings: HepG2 microtubule cytoskeleton imaging, actives raise or lower the signal
# Summary of the method: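 Compounds were applied to HepG2 cells for 24 hours across 0.39–200 uM in duplicate, with final DMSO at 0.5% v/v. Fixed, permeabilized cells were labeled for alpha-tubulin and nuclei, and tubulin fluorescence was quantified by imaging, fitted bidirectionally against DMSO.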
# [11] = APR_HepG2_MitoticArrest_24hr: Apredica 24-hour HepG2 Assay for Mitotic Arrest (AID 2282910); settings: high-content imaging, actives raise or lower the signal
# Summary of the method: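 Treatment lasted 24 hr in the human HepG2 line at 0.39–200 uM, solvent held at 0.5% DMSO. Fixed cells were stained with Hoechst 33342 and anti-phospho-histone H3, imaged at 20x, and analysed by gain- or loss-of-signal fitting against DMSO.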
# [12] = APR_HepG2_MitoMembPot_24hr: Apredica 24-hour HepG2 Assay for Mitochondrial Membrane Potential (AID 2282911); settings: imaging, actives raise or lower the signal
# Summary of the method: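 HepG2 human liver cells were exposed 24 hr to compounds at 0.39–200 uM (final DMSO 0.5% v/v) in duplicate. MitoTracker Red CMXRos (250 nM, 30 min) was loaded before formaldehyde fixation; fluorescence was imaged by ArrayScan HCS and fitted bidirectionally versus DMSO.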
# [13] = APR_HepG2_MitoMass_24hr: Apredica 24-hour HepG2 Assay for Mitochondrial Mass (AID 2282912); settings: high-content imaging, actives raise or lower the signal
# Summary of the method: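 After 24 hr of treatment at 0.39 to 200 uM, HepG2 cells take up 250 nM MitoTracker Red CMXRos for 30 min and are then fixed with 3.7% formaldehyde. Per-well images are quantified, and any change in either direction is scored against solvent.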
# [14] = APR_HepG2_CellCycleArrest_72hr: Apredica 72-hour HepG2 Assay for Cell Cycle Arrest (AID 2282914); settings: high-content imaging, actives raise or lower the signal
# Summary of the method: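 HepG2 cells were exposed to compounds at 0.39–200 uM (0.5% v/v DMSO final, duplicates) for 72 hr, fixed in 3.7% formaldehyde, permeabilized and stained with Hoechst 33342. Nuclear DNA content was quantified by high-content imaging; gain or loss of signal was fitted bidirectionally against DMSO.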
# [15] = APR_HepG2_MitoMembPot_1hr: Apredica 1-hour HepG2 Assay for Mitochondrial Membrane Potential (AID 2282675); settings: imaging, actives raise or lower the signal
# Summary of the method: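 Mitochondrial membrane potential read as MitoTracker Red CMXRos intensity by automated imaging of fixed HepG2 cells. Dye at 250 nM for 30 min pre-fixation; compounds 0.39 to 200 uM for 1 hour, duplicate wells, 0.5% DMSO.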
# [16] = APR_HepG2_p53Act_1hr: Apredica 1-hour HepG2 Assay for p53 Activation (AID 2282671); settings: high-content imaging, actives raise or lower the signal
# Summary of the method: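 After 1 h exposure (0.39–200 uM, 0.5% DMSO final, duplicates), fixed HepG2 cells were labelled with anti-p53 antibody plus Hoechst nuclear stain. Fluorescence quantified by automated 20x imaging; changes fitted in both directions against DMSO.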
# [17] = APR_HepG2_p53Act_24hr: Apredica 24-hour HepG2 Assay for p53 Activation (AID 2282913); settings: high-content imaging, actives raise or lower the signal;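 further: p53 protein immunofluorescence averaged per cell in HepG2 with Hoechst nuclei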
# Summary of the method: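 HepG2 cells exposed 24 hr to compounds at 0.39–200 uM (10 concentrations, duplicate), final DMSO 0.5% v/v. After formaldehyde fixation and Triton permeabilization, p53 was immunolabeled (sheep anti-p53, Cy5 secondary) with Hoechst 33342 nuclear counterstain, then imaged by high-content fluorescence microscopy.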
# [18] = APR_HepG2_CellLoss_72hr: Apredica 72-hour HepG2 Assay for Cell Loss (AID 2282915); settings: high-content imaging
# Summary of the method: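 HepG2 cells were exposed for 72 hr to compounds at 0.39–200 uM (ten concentrations, duplicate) in 0.5% v/v final DMSO. Nuclei were stained with Hoechst 33342 after 3.7% formaldehyde fixation, imaged at 20x, and counted; fits bidirectional versus DMSO.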
# [19] = APR_HepG2_NuclearSize_1hr: Apredica 1-hour HepG2 Assay for Nuclear Size (AID 2282670); settings: high-content imaging, actives raise or lower the signal
# Summary of the method: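 Nuclear size measured by high-content imaging of Hoechst 33342 nuclear stain after formaldehyde fixation; human HepG2 line exposed 1 hr to compounds at 0.39–200 uM in 0.5% DMSO, with bidirectional curve fitting relative to DMSO.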
compound,measurement,setting,value
CCOP(=O)(SC(C)CC)N1CCSC1=O (stereo unspecified),outcome,[1],inactive
same,outcome,[2],inactive
same,outcome,[3],inactive
same,outcome,[4],inactive
same,outcome,[5],inactive
same,outcome,[6],inactive
same,outcome,[7],inactive
same,outcome,[8],inactive
same,outcome,[9],inactive
same,outcome,[10],inactive
same,outcome,[11],inactive
same,outcome,[12],inactive
same,outcome,[13],inactive
same,outcome,[14],inactive
CCCSP(=O)(OCC)SCCC,outcome,[1],inactive
same,outcome,[2],inactive
same,outcome,[3],inactive
same,outcome,[4],inactive
same,outcome,[5],inactive
same,outcome,[15],inactive
same,outcome,[6],inactive
same,outcome,[8],inactive
same,outcome,[9],inactive
same,outcome,[10],inactive
same,outcome,[11],inactive
same,outcome,[13],inactive
same,outcome,[14],inactive
Nc1nc(N)nc(NC2CC2)n1,outcome,[2],inactive
same,outcome,[16],inactive
same,outcome,[3],inactive
same,outcome,[4],inactive
same,outcome,[5],inactive
same,outcome,[15],inactive
same,outcome,[6],inactive
same,outcome,[8],inactive
same,outcome,[9],inactive
same,outcome,[10],inactive
same,outcome,[11],inactive
same,outcome,[12],inactive
same,outcome,[13],inactive
same,outcome,[17],inactive
same,outcome,[14],inactive
N#CSCSC#N,outcome,[1],inactive
same,outcome,[2],inactive
same,outcome,[16],inactive
same,outcome,[3],inactive
same,outcome,[4],inactive
same,outcome,[5],inactive
same,outcome,[6],inactive
same,outcome,[8],inactive
same,AC50,[9],13.6 µM (active)
same,outcome,[10],inactive
same,outcome,[11],inactive
same,outcome,[12],inactive
same,outcome,[13],inactive
same,outcome,[17],inactive
same,outcome,[14],inactive
same,outcome,[18],inactive
CCc1cnc(C2=NC(C)(C(C)C)C(=O)N2)c(C(=O)O)c1 (stereo unspecified),outcome,[2],inactive
same,outcome,[19],inactive
same,outcome,[3],inactive
same,outcome,[4],inactive
same,outcome,[5],inactive
same,outcome,[15],inactive
same,outcome,[6],inactive
same,outcome,[7],inactive
same,outcome,[8],inactive
same,outcome,[9],inactive
same,outcome,[10],inactive
same,outcome,[11],inactive
same,outcome,[13],inactive
same,outcome,[14],inactive
Cc1nn(-c2cc(NS(C)(=O)=O)c(Cl)cc2Cl)c(=O)n1C(F)F,outcome,[2],inactive
same,outcome,[16],inactive
same,outcome,[3],inactive
same,outcome,[4],inactive
same,outcome,[5],inactive
same,outcome,[6],inactive
same,outcome,[7],inactive
same,outcome,[8],inactive
same,outcome,[9],inactive
same,outcome,[10],inactive
same,outcome,[11],inactive
same,outcome,[13],inactive
same,outcome,[17],inactive
same,outcome,[14],inactive
same,outcome,[18],inactive
O=[N+]([O-])c1cc(C(F)(F)F)c(Cl)c([N+](=O)[O-])c1Nc1ncc(C(F)(F)F)cc1Cl,outcome,[2],inactive
same,outcome,[3],inactive
same,AC50,[4],21.6 µM (active)
same,AC50,[5],103 µM (active)
same,AC50,[6],1.37 µM (active)
same,AC50,[7],9.87 µM (active)
same,outcome,[8],inactive
same,AC50,[9],49.5 µM (active)
same,AC50,[10],1.14 µM (active)
same,outcome,[11],inactive
same,outcome,[13],inactive
same,AC50,[14],0.676 µM (active)
same,AC50,[18],1.33 µM (active)
COP(=O)(OC)OC(Br)C(Cl)(Cl)Br (stereo unspecified),outcome,[2],inactive
same,outcome,[19],inactive
same,outcome,[3],inactive
same,outcome,[4],inactive
same,outcome,[5],inactive
same,outcome,[15],inactive
same,outcome,[6],inactive
same,outcome,[7],inactive
same,outcome,[8],inactive
same,AC50,[9],45 µM (active)
same,AC50,[10],34.1 µM (active)
same,AC50,[11],34.2 µM (active)
same,outcome,[13],inactive
same,outcome,[14],inactive
CCOP(=S)(OCC)Oc1ccc([N+](=O)[O-])cc1,outcome,[2],inactive
same,outcome,[16],inactive
same,outcome,[3],inactive
same,outcome,[4],inactive
same,outcome,[5],inactive
same,outcome,[15],inactive
same,outcome,[6],inactive
same,outcome,[8],inactive
same,outcome,[9],inactive
same,outcome,[10],inactive
same,outcome,[11],inactive
same,outcome,[13],inactive
same,outcome,[17],inactive
same,outcome,[14],inactive
same,outcome,[18],inactive
CCOC(=O)CC(SP(=O)(OC)OC)C(=O)OCC (stereo unspecified),outcome,[1],inactive
same,outcome,[2],inactive
same,outcome,[16],inactive
same,outcome,[3],inactive
same,outcome,[4],inactive
same,outcome,[5],inactive
same,outcome,[6],inactive
same,outcome,[7],inactive
same,outcome,[8],inactive
same,outcome,[9],inactive
same,outcome,[10],inactive
same,outcome,[11],inactive
same,outcome,[12],inactive
same,outcome,[13],inactive
same,outcome,[17],inactive
same,outcome,[14],inactive
same,outcome,[18],inactive
COP(=O)(NC(C)=O)SC (stereo unspecified),outcome,[2],inactive
same,outcome,[16],inactive
same,outcome,[3],inactive
same,outcome,[4],inactive
same,outcome,[5],inactive
same,outcome,[15],inactive
same,outcome,[6],inactive
same,outcome,[8],inactive
same,outcome,[9],inactive
same,outcome,[10],inactive
same,outcome,[11],inactive
same,outcome,[12],inactive
same,outcome,[13],inactive
same,outcome,[17],inactive
same,outcome,[14],inactive
